# Assay results published in PubChem BioAssay.
# Activity calls are given as the source filed them.
# How the values were obtained:
# [1] = test system: PRMT1 (protein arginine N-methyltransferase 1); assay: PRMT1 binders on small-molecule microarrays, primary screen, biochemical, small-molecule microarray, 635 nm fluorescence (AID 1088); conditions: small-molecule microarray binding, higher = more signal;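 note: binding of Prmt1 protein to compounds spotted on small-molecule microarray slides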
# [2] = yeast growth modulation, basal conditions, primary screen, YJM789 clinical isolate, OD600, 24 h (AID 1089);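 note: growth of clinical yeast isolate S. cerevisiae YJM 789 seeded 1000 cells per well; test concentration not given here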; conditions: S. cerevisiae YJM789 growth, higher = more signal, called active from +8 up or from −8 down
# [3] = fission yeast growth modulation, primary screen, strain 972, OD600, 24 h, no modulator (AID 1090);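 note: basal condition with compound alone and no growth modifier present; test concentration not given here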; conditions: S. pombe 972 growth, higher = more signal, called active from +8 up or from −8 down
# [4] = S. cerevisiae growth modulation with rapamycin, primary screen, strain BY4716, OD600, 96 h (AID 1091); conditions: higher = more signal, called active from +8 up or from −8 down; note: test concentration not given here
# [5] = molecular target: Torsin-1A-interacting protein 2 (Homo sapiens) (UniProt Q8NFQ8); assay: LULL1 binders on small-molecule microarray, primary screen, cell lysate, human LULL1 lysate, 635/667 nm fluorescence (AID 1092); conditions: hLULL1 lysate binding, 635 nm fluorescence, higher = more signal;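 note: probe is lysate of COS7 cells overexpressing human LULL1; score merges per-feature 667 nm fluorescence with signal-to-noise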
# [6] = E. coli growth modulation, two-sided OD650, primary screen, E. coli filamentation project, strain DRC41, 24 h (AID 1093); conditions: OD650, 24 h, higher = more signal, called active from +8 up or from −8 down;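 note: MC1000 strain lacking acrAB efflux and sulA so SOS filamentation is blocked; test concentration not given here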
# [7] = small-molecule microarray binders of probe aLefty2, primary screen, biochemical, biotinylated probe, 635/667 nm fluorescence (AID 1094); conditions: higher = more signal;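 note: score merges spot fluorescence near 667 nm with spot signal-to-noise ratio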
# [8] = test system: Noggin (protein binding on small-molecule microarray); assay: Noggin binders on small-molecule microarray, primary screen, biochemical, 635/667 nm fluorescence (AID 1095); conditions: 635 nm fluorescence, higher = more signal;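 note: score merges 667 nm feature fluorescence with signal to noise over triplicate slides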
# [9] = molecular target: Neurogenic locus notch homolog protein 3 (Homo sapiens) (UniProt Q9UM47); assay: NOTCH3 binders on small-molecule microarray, primary screen, biochemical, 635/667 nm fluorescence (AID 1096); conditions: NOTCH3 binding, 635 nm fluorescence, higher = more signal
# [10] = small-molecule microarray binders of probe aEGFR, primary screen, biochemical, biotinylated probe, 635/667 nm fluorescence (AID 1097); conditions: higher = more signal;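 note: probe is a biotinylated anti-EGFR antibody binding compounds printed on slides; score combines fluorescence near 667 nm and signal to noise of each spot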
# Sequence of Neurogenic locus notch homolog protein 3 (Homo sapiens) (Q9UM47 whole entry, looked up): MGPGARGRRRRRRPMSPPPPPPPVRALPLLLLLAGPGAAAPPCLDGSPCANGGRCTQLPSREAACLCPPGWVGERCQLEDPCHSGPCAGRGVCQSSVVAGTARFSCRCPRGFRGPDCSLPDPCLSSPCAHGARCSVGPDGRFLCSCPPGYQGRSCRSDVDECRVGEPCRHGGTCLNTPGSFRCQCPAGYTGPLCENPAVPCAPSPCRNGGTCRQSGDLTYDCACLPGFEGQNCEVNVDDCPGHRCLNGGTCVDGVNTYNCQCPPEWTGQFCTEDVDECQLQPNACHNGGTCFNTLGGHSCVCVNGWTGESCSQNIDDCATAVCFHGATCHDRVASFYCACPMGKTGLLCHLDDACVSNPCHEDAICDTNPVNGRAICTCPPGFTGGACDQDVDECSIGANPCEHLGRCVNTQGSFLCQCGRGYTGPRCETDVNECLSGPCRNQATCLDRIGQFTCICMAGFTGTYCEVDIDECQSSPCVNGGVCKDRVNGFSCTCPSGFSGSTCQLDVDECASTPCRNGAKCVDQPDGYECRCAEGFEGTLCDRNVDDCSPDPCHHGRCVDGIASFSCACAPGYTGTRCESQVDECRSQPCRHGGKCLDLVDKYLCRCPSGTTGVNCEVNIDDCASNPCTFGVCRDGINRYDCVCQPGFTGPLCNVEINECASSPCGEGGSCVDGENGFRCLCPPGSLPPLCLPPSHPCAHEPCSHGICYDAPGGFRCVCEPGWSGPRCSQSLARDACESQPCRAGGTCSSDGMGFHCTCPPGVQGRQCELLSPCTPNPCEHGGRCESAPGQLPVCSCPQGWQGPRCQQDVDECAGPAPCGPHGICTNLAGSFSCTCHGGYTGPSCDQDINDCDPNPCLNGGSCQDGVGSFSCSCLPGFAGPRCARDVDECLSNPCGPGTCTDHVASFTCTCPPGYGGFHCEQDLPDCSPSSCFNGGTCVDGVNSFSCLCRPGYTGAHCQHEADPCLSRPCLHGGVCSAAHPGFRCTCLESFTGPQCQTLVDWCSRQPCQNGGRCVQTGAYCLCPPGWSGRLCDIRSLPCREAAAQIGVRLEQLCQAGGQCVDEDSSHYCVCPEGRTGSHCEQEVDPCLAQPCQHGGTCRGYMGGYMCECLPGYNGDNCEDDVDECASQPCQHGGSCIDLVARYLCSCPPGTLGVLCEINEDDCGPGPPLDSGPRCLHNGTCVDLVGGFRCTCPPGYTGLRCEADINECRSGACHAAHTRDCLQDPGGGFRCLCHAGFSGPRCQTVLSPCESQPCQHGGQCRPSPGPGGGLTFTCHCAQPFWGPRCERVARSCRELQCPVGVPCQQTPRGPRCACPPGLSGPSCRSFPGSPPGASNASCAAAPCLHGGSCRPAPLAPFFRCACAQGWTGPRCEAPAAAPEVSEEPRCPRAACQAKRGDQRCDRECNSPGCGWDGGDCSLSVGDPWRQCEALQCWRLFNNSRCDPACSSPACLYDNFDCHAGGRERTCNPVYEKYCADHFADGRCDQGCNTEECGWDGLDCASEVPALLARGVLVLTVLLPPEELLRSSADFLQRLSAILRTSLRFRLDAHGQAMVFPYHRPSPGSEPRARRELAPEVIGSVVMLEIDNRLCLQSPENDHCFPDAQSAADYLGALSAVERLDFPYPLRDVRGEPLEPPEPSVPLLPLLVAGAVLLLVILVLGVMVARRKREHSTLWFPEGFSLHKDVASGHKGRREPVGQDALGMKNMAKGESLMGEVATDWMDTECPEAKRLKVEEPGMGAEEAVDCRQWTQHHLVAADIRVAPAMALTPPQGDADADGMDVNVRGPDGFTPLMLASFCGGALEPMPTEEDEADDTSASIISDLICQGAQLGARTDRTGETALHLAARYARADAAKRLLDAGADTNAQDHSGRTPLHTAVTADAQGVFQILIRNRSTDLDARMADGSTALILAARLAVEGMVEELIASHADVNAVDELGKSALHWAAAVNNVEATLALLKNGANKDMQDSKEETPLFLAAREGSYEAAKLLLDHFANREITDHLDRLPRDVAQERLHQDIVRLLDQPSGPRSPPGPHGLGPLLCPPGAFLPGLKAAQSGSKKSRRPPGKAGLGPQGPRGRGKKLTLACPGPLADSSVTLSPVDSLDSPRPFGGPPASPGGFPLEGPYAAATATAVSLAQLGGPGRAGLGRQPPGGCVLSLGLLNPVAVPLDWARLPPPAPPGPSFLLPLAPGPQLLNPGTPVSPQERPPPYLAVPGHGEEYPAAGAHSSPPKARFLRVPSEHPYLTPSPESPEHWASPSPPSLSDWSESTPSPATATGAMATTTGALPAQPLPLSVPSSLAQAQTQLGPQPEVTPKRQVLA
# Sequence of Torsin-1A-interacting protein 2 (Homo sapiens) (Q8NFQ8 whole entry, looked up): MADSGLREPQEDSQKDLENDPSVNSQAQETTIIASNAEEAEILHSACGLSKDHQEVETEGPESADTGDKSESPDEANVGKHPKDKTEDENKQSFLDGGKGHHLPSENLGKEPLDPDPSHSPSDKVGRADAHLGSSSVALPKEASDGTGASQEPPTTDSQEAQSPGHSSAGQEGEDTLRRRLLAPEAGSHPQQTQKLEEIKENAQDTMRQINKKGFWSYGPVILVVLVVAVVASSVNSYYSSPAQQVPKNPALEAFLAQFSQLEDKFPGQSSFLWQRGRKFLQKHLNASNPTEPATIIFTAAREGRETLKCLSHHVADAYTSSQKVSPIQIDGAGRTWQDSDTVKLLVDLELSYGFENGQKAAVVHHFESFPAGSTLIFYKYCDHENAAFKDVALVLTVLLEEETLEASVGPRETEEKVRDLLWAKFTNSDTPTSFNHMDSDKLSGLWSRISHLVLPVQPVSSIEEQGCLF
Structure (SMILES),composite z-score [1],z-score [2],z-score [3],z-score [4],composite z-score [5],z-score [6],composite z-score [7],composite z-score [8],composite z-score [9],composite z-score [10]
CN1C(=O)C2C=CC(C(O)c3cccs3)N(N(c3ccccc3)c3ccccc3)C2C1=O (stereo not given),1.2,1 (inactive),0.881 (inactive),0.571 (inactive),2.62,-0.874 (inactive),0.0453,0.0625,0.932,-0.17
CCCC[C@@H](O)C1=C(C)Cn2c(=O)n(-c3ccccc3)c(=O)n2[C@H]1CO,-0.23,-1.43 (inactive),-1.39 (inactive),-0.846 (inactive),-0.249,2.53 (inactive),-0.218,-0.0422,-0.839,-0.0517
C[C@]12C(=O)N(CCO)[C@@H]3C(=O)N(c4ccc(Cl)cc4)CC=CC31O[C@@H]1/C=C\CCCOC(=O)C12 (stereo not given in full),-0.0919,-0.174 (inactive),-0.13 (inactive),0.169 (inactive),-0.236,0.125 (inactive),0.034,-0.464,0.0111,-0.216
CCCCCCCCCCC(O)C1C=CC2C(=O)N(C)C(=O)C2N1Nc1ccccc1 (stereo not given),-1.19,0.875 (inactive),-1.53 (inactive),0.882 (inactive),0.8,-1.87 (inactive),-0.405,-0.387,-1.4,-0.247
O=C1N(Cc2ccccc2)c2ccccc2C[C@@]12N=C(c1ccc(OCCCO)cc1)O[C@H]2c1ccccc1,1.55,-0.789 (inactive),-2.61 (inactive),3.55 (inactive),3.03,-0.788 (inactive),0.0686,0.591,1,-0.178
O=C1C[C@@](C(=O)NCC(F)(F)F)(c2ccc([N+](=O)[O-])cc2)[C@@H](c2ccc(CO)cc2I)N1CC12CC3CC(CC(C3)C1)C2,1.55,-1.36 (inactive),-0.301 (inactive),21.1 (active),2.73,0.548 (inactive),-0.189,0.515,0.978,-0.206
CN(C)CCCCNC(=O)[C@H]1C[C@H]2C(=O)N[C@@H](CCCCN(C)C)C(=O)N2[C@H]1c1ccc(O)cc1,1.39,-2.61 (inactive),-0.403 (inactive),-1.41 (inactive),-0.237,1.55 (inactive),-0.192,0.774,0.343,-0.176
CCOC(=O)C[C@H]1[C@H](OC(=O)c2cc3ccccc3oc2=O)[C@@H](NC(=O)c2ccc(-c3ccccc3)cc2)c2cc(OCCCO)ccc2N1C(=O)Cc1ccc(OC)cc1,1.2,-0.792 (inactive),-0.398 (inactive),-0.077 (inactive),1.93,-0.423 (inactive),-0.212,0.421,1.11,0.148
COc1ccc([Si](C)(C)[C@@H]2[C@@H](CC(=O)N3CCC[C@H]3CO)O[C@]3(C(=O)N(Cc4cccc(N5C(=O)c6cccc7cccc5c67)c4)c4ccccc43)[C@H]2C)cc1,1.34,-0.702 (inactive),-0.487 (inactive),-0.158 (inactive),1.48,1.55 (inactive),-0.0757,0.641,0.368,-0.115
COC(=O)[C@@]1(Cc2ccc(F)cc2)[C@H]2c3cc(C(=O)N4CCCC4)n(C[C@H](O)CO)c3C[C@H]2CN1C(=O)c1ccccc1,-0.399,-0.161 (inactive),1.34 (inactive),-0.0363 (inactive),1.57,-0.836 (inactive),1.03,-0.123,0.176,0.732
COCCOC(=O)N1C(=O)[C@@]2(c3cc(C#CC4=CCCCC4)ccc31)[C@H](c1ccc(O)cc1)N1[C@H](c3ccccc3)[C@H](c3ccccc3)OC(=O)[C@H]1[C@@H]2C(=O)N1CCc2cc(OC)c(OC)cc2C1,1.15,0.793 (inactive),0.244 (inactive),0.543 (inactive),2.56,0.0512 (inactive),0.0113,0.286,0.399,-0.0065
CCOC(=O)C[C@H]1[C@H](OC(=O)c2cc3ccccc3oc2=O)[C@@H](NC(=O)Cc2ccc(OC)cc2)c2cc(OCCCO)ccc2N1C(=O)Cc1ccc(OC)cc1,0.638,-0.903 (inactive),-1.04 (inactive),-1.79 (inactive),1.65,1.52 (inactive),-0.058,0.534,0.91,-0.0313
C=CCNC(=O)[C@H]1[C@@H]2C(=O)O[C@@H](c3ccccc3)[C@@H](c3ccccc3)N2[C@@H](c2ccc(OCCO)cc2)[C@]12C(=O)N(C(=O)OCCOC)c1ccc(C#CCNC(N)=O)cc12,1.55,1.91 (inactive),0.996 (inactive),4.55 (inactive),1.97,-0.121 (inactive),0.247,1.84,1.11,0.0173
[N-]=[N+]=Nc1ccccc1C[C@@]1(C(=O)NCc2ccccc2)N=C(c2ccc(OCCCO)cc2)O[C@@H]1c1ccccc1,1.54,-1.27 (inactive),0.326 (inactive),5.57 (inactive),3.02,0.594 (inactive),0.271,0.922,1.03,0.1
